Test results reported in PubChem BioAssay (NCI).
About 83,000 compounds went through this panel and 20% of them were active in at least one assay; those are over-represented in the sample as a whole.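 For each line, cells grew in 96-well plates with the test compound present at a single concentration for 48 hours.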 Unmarked numbers belong to inactive results. Active and inactive are the calls of the source. Rule for the calls: active = growth percent below 10; inactive = the rest.

Key:
Experiment in all cases: NCI-60 one-dose screen, 48 h (100 = growth as untreated, 0 = no growth, -100 = all killed)
Details in all cases: 10 µM unless noted
[1] = test system: NCI-H23 lung
[2] = test system: NCI-H226 lung
[3] = test system: NCI-H322M lung
[4] = test system: HOP-62 NSCLC
[5] = test system: NCI-H460 lung
[6] = test system: HOP-92 NSCLC
[7] = test system: A549/ATCC NSCLC
[8] = test system: 786-0 renal
[9] = test system: COLO 205 colon
[10] = test system: DU-145 prostate
[11] = test system: K-562 leukemia
[12] = test system: MALME-3M melanoma
[13] = test system: MDA-MB-231 breast
[14] = test system: RXF 393 renal
[15] = test system: SF-268 CNS
[16] = test system: SF-295 CNS
[17] = test system: SF-539 CNS
[18] = test system: UACC-257 melanoma
[19] = test system: M14 melanoma

| SMILES | growth [1] | growth [2] | growth [3] | growth [4] | growth [5] | growth [6] | growth [7] | growth [8] | growth [9] | growth [10] | growth [11] | growth [12] | growth [13] | growth [14] | growth [15] | growth [16] | growth [17] | growth [18] | growth [19] |
| --- | --- | --- | --- | --- | --- | --- | --- | --- | --- | --- | --- | --- | --- | --- | --- | --- | --- | --- | --- |
| N/C(=N\c1nc2ccccc2s1)NC(=O)Nc1ccccc1Cl | 34.9% | 35.3% | 45% | 28.6% | 12.7% | 139% | 21.6% | 36.6% | -44.4% (active) | 21.8% | 6.5% (active) | 63.3% | 42.1% | -13.9% (active) | 60.9% | 9.08% (active) | -14.2% (active) | 62.3% |  |
| O=C1c2cccc(NCCN=Cc3ccccc3O)c2C(=O)c2c(NCCN=Cc3ccccc3O)cccc21 | 27.8% | 73.1% | -19.2% (active) | 17.6% | 4.28% (active) | -38.3% (active) | 25.7% | 36.7% | 8.33% (active) | 16% | 38% | 21.8% | 21% | 33.9% | 7.05% (active) | 49.8% | 22.4% | 94.6% |  |
| Cc1cc(C)nc(NS(=O)(=O)c2ccc(Nc3nc4nc(SCc5ccccc5)nc(-c5ccc(O)cc5)c4c(=O)[nH]3)cc2)n1 | 106% | 93.8% | 111% | 93.4% | 107% | -9.71% (active) | 98% | 97% | 103% | 136% | 84.2% | 67.7% | 93.8% | 78.6% | 84% | 83.3% | 98.9% | 113% |  |
| O=C(Nc1ccc2c(c1)C(=O)c1ccccc1-2)c1ccccc1 | 95% | 97.6% | 101% | 44.3% | 87.4% | 82.1% | 100% | 52.1% | 97.8% | 81.9% | 81.2% | 90.2% | 81.9% | 99.2% | 65.2% | 103% | 52.6% | 111% | 88% |
| CC(C)C[C@H](NC(=O)/C=C/Cn1ccc2ccccc2c1=O)B(O)O | 56.3% | -15.5% (active) | 85.4% | 44.8% | 84.6% | 99.7% | 69% | 55.1% | 49.7% | 40.6% | 35.8% | -30% (active) | 35.1% | 8.46% (active) | 24.6% | 26.8% | 15.1% | 43.2% |  |
| C/C(=C\CCc1ccoc1)CC/C=C(\C)CCCN1CCSCC1 | 64.6% | 80% | 7.95% (active) | 97.5% | 10.1% | 73.3% | 28.4% | 91.6% | 51.1% | 92.9% | 56.6% | 104% | 80% | 78.8% | 96.4% | 46.9% | 92.1% | 61.1% | 81.6% |
| CC(=O)N1N=C(c2ccc(Nc3nc(NCCO)nc(NCCO)n3)cc2)CC1c1ccc(Cl)cc1 (centres undefined) | 95.6% | 103% | 89.3% | 93.7% | 101% | 109% | 78.6% | 89% | 102% | 98.6% | 119% | 91% | 92.5% | 108% | 100% | 96.6% | 90.2% | 91.8% | 98.9% |
| Cc1cc(=O)oc2cc(OCCn3c(C)nn(-c4ccc(Cl)cc4)c3=O)ccc12 | 45.8% | 50.1% | 58.7% | 27.4% | 17.2% | 47.4% | 30.2% | 32.9% | 10.6% | 21.6% | 16.3% | 32.9% | 47.5% | 37.4% | 50.3% | 14% | 29.5% | 22.5% |  |
| O=C1CNc2cc(Cl)ccc2N1 | 96.7% | 103% | 106% | 99.2% | 109% | 102% | 113% | 109% | 106% | 121% | 104% | 104% | 98.3% | 101% | 103% | 105% | 106% | 113% | 114% |
| CCOC(=O)c1cc2oc(/C=C/c3cc(=O)c4cc(Cl)ccc4o3)cc2[nH]1 | 98.6% | 76.9% | 108% | 99.6% | 88.9% | -17.9% (active) | 99% | 97.7% | 93.9% | 65.4% | 88.9% | -14.5% (active) | 78.9% | 58% | 73% | 109% | 70% | 101% |  |
| CCCCCN1C(=O)CCC1=O | 110% | 101% | 110% | 92.9% | 120% | 79.3% | 99% | 111% | 99.4% | 101% | 114% | 90.3% | 109% | 122% | 93.3% | 101% | 102% | 99.4% |  |
| Cc1ccccc1NC(=O)N/C(N)=N/c1nc2ccccc2s1 | 31.8% | 21% | 39.2% | 40.7% | 11.7% | 126% | 22.7% | 30.7% | 6.68% (active) | 17.5% | 6.45% (active) | 50.4% | 43.2% | -2.64% (active) | 48.7% | 11.8% | -17.9% (active) | 67.4% |  |
| COc1cnc2c(c1)C(=O)c1c-2n(CCCNC(C)C)c(=O)c2cc(F)ccc12 | -39.9% (active) | -52.6% (active) | -13.1% (active) | -35.8% (active) | -32% (active) | -8.3% (active) | -68.6% (active) | -73% (active) | -19.7% (active) | -8.54% (active) | -6.91% (active) | -70.1% (active) | 1.51% (active) | -85.5% (active) | 4.2% (active) | -23% (active) | -73.4% (active) | -16% (active) | -81.9% (active) |
| COc1cnc2c(c1)C(=O)c1c-2n(CCCN2CCOCC2)c(=O)c2cc(F)ccc12 | -15% (active) | -64.5% (active) | 8.18% (active) | -23% (active) | -32.9% (active) | -13.5% (active) | -29.2% (active) | -60.1% (active) | -8.99% (active) | 3.8% (active) | 12.4% | -31.8% (active) | 40.6% | -30.1% (active) | 3.55% (active) | -21.1% (active) | -61.4% (active) | -10.6% (active) | 0.95% (active) |
| ICCC(c1ccccc1)(c1ccccc1)c1ccccc1 | 65.6% | 89.8% | 86.4% | 55.8% | 69.5% | 40.6% | 59.8% | 43.8% | -61.5% (active) | 79.1% | -9.2% (active) | -43.4% (active) | 41.7% | 28.4% | 62.7% | 51.3% | 10.6% | -62.8% (active) | -76.2% (active) |
| Nc1nc(NC2CC2)c2ncn(C3C=CC(CO)C3)c2n1 (centres undefined) | 107% | 91.4% | 94% | 104% | 118% | 97% | 108% | 107% | 121% | 126% | 84.2% | 105% | 98.5% | -4.67% (active) | 126% | 106% | 118% | 100% | 116% |
| COC(=O)c1cc2c(/C=C3/NC(=S)NC3=O)coc2n1C | 103% | 110% | 87.1% | 89.3% | 115% | -38.5% (active) | 104% | 98.2% | 97.7% | 134% | 95.6% | 58.4% | 82.2% | 38.4% | 37.7% | 45.2% | 82.2% | 107% |  |
